SARS PLpro yeast: inhibitors of SARS-CoV papain-like protease in yeast. S. cerevisiae expressing SARS-CoV PLpro, growth rescue. Potency, µM (highest dose often 32.9 µM), hits mostly activators. actives 0.19% (n = 330,000). AID 485353; calls by dose curve; further: nearly all actives have a fitted effect of over 55% in size
Pf growth 48h: inhibits P. falciparum growth in the first generation, 48 h; Potency, µM (doses to about 28.7 µM), hits mostly inhibitors; P. falciparum luciferase growth in erythrocytes, 48 h; AID 504832; actives 5.9% (n = 310,000)
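Parasite viability was followed by luminescence of a genomically integrated firefly luciferase. Cultures held 0.1% parasitemia at 2% hematocrit (final), incubated under 5% CO2 at 37 C.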
Pf growth 96h: P. falciparum growth inhibition at 96 hours; P. falciparum luciferase reporter growth, 96 h; Potency, µM (doses to about 28.7 µM), most hits filed as inhibitors; actives 6.9% (n = 320,000)
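Plates of compound plus infected erythrocytes (2% hematocrit, 0.05% parasitemia final) incubate 96 hours, 37 C, 5% CO2. Detection reagent added; reduced luminescence from the parasites' luciferase reporter flags inhibition.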
NS1 function inh: blocks influenza NS1 protein function; actives 0.4% (n = 270,000); Potency, µM (titrated, usually from 46.1 µM); AID 2326; calls by dose curve; further: actives are rising curves; nearly all actives have a fitted effect of over 50% in size
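S. cerevisiae expressing influenza A NS1, grown in glucose, washed, then diluted 1:100 into pH 6.0 -URA galactose medium with 23 nl compound. Growth recovery read as OD600; NS1-free strain serves as control.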
Large screens that a line does not name were inactive. Compounds with a hit are over-represented: about 10% of the library has one in this group of screens. Unless noted, the call rests on the fitted dose curve; in most records, active means well fitted inhibition curve with a large enough effect; inconclusive means small, poorly fitted or top-dose-only effect, or another doubt; inactive means no such curve, though single readings can be large or run the other way.

CCCCNC(=O)CSc1cc(=O)n(C)c2ccccc12	Pf growth 96h 0.208µM
Cc1cc(O)c(-c2cc(C(=O)NCc3ccc4c(c3)OCO4)[nH]n2)cc1C	Pf growth 96h inconclusive
Cc1cc(N2CCC(C)CC2)nc(NCc2ccccc2)n1	Pf growth 48h 10.4µM, Pf growth 96h 7.38µM
Cc1ccc(CNC(=O)c2cc(S(=O)(=O)N3CCCCC3)ccc2N2CCOCC2)cc1	Pf growth 48h 8.3µM, Pf growth 96h inconclusive (no result: NS1 function inh)
CC(C)(C)c1ccc(NC(=O)N2CCCN(c3c(Cl)cncc3Cl)CC2)cc1	Pf growth 48h 10.4µM, Pf growth 96h inconclusive
CN(C)c1ccc(C=C(c2nnnn2-c2ccccc2)c2nnnn2-c2ccccc2)cc1	Pf growth 48h 9.3µM
C=CCNC(=S)N/N=C/c1ccc(N(CC)Cc2ccccc2)cc1	SARS PLpro yeast inconclusive, Pf growth 48h 6.6µM, NS1 function inh inconclusive
Cc1cc[n+](CC(=O)N2CCCc3ccccc32)cc1	none (no result: NS1 function inh)
Cc1cc(S(=O)(=O)N2CCCC(N(C)CCc3ccccn3)C2)c(C)cc1Cl (stereo unspecified)	Pf growth 48h inconclusive, Pf growth 96h inconclusive
Cn1c(=S)[nH]c2cccnc21	Pf growth 96h 8.28µM
Cc1cc(NC(=O)CCCn2nc(C)c([N+](=O)[O-])c2C)no1	Pf growth 96h 1.5µM (no result: NS1 function inh)
COc1ccc2c(-c3ccccc3)cc(SC(C)C(N)=O)nc2c1 (stereo unspecified)	Pf growth 48h 10µM, Pf growth 96h inconclusive (no result: NS1 function inh)
COc1cc(-c2ccccc2)nc(N)n1	Pf growth 96h 3.3µM, NS1 function inh inconclusive (no result: Pf growth 48h)
COc1cccc(Nc2nc(-c3sc(NC(=O)c4ccco4)nc3C)cs2)c1	Pf growth 48h inconclusive, Pf growth 96h 13.1µM
Cc1cccc(N(C)S(=O)(=O)c2ccc(-c3cnc(C4CC4)o3)cc2)c1	Pf growth 96h 15µM
CCOC(=O)c1c(NC(=O)CSc2ncccn2)sc2c1CCN(Cc1ccccc1)C2	Pf growth 48h inconclusive, Pf growth 96h 7.4µM
COc1ccc(-c2cc(C(=O)Nc3ccc(C(N)=O)cc3)c3ccccc3n2)cc1OC	Pf growth 48h inconclusive, Pf growth 96h 3.7µM (no result: NS1 function inh)
CCC[C@@H](CNC)NC[C@H](Cc1ccccc1)NCCCCc1ccccc1	Pf growth 48h inconclusive, Pf growth 96h 1.7µM
CCC12C(=O)C(CC)(C(c3ccccc3)=C1c1ccccc1)[C@@H]1C(=O)N(c3ccc(C)cc3)C(=O)C12 (stereo partly specified)	Pf growth 48h inconclusive, Pf growth 96h inconclusive
COc1ccc2c(c1)-c1nc(NC(=O)c3cccs3)sc1CC2	Pf growth 48h inconclusive, NS1 function inh inconclusive
Cc1cccc(C(=O)Nc2ccc(NC(=O)Cc3ccc(Cl)cc3)cc2)c1	Pf growth 96h 11.7µM
CC(C)n1nnnc1SCC(=O)NC1CCCC1	Pf growth 96h 5.2µM
CCOC(=O)N1CCN(c2ccccc2OC)CC1	none
Cn1c(=O)[nH]c(=O)c2c1nc(N1CCOCC1)n2CC(O)COc1ccc2ccccc2c1 (stereo unspecified)	Pf growth 96h 6.6µM
CCc1ccccc1NC(=S)NCCSc1ccc(Cl)cc1	Pf growth 48h inconclusive, Pf growth 96h 4.1µM (no result: NS1 function inh)
COc1ncnc(OC)c1S(=O)(=O)Nc1ccc(C(F)(F)F)cc1	none
CN(Cc1ccccc1)C(=O)C1CCN(S(=O)(=O)c2cccc3nonc23)CC1	Pf growth 96h 13µM
CCN(CC(=O)Nc1c(F)cccc1F)C(=O)c1ccc(=O)n(Cc2ccccc2)n1	none
CC(=O)Nc1ccc(NC(=O)CSc2nc(N)c(NC(=O)c3ccccc3F)c(=O)[nH]2)cc1	Pf growth 48h inconclusive, Pf growth 96h 11.7µM
CN1CCN(c2cc3c(nn2)Oc2ccccc2N3C)CC1	none (no result: SARS PLpro yeast, NS1 function inh)
CCCc1cc(=O)oc2cc(C)cc(OC(C)C(=O)NCc3cccnc3)c12 (stereo unspecified)	Pf growth 48h 8.28µM, Pf growth 96h 4.65µM
C=C1SC(Nc2c(C)cc(C)cc2C)=NC12CCCCC2	Pf growth 48h 1.7µM, Pf growth 96h inconclusive
CC(NO)/C(=N\O)c1cccs1 (stereo unspecified)	none (no result: Pf growth 48h)
CCOC(=O)Nc1ccc2c(c1)N(C(=O)OC)c1ccccc1CC2	none
COc1cc(NC(=O)NS(=O)(=O)c2ccc(C)cc2)cc(OC)c1	NS1 function inh 1µM (no result: Pf growth 48h)
Cc1nc2sccn2c(=O)c1S(=O)(=O)N1CCN(c2ccc(F)cc2)CC1	Pf growth 96h inconclusive
CCOC(=O)c1ccccc1NC(=O)CSc1ccc(-c2ccccn2)nn1	SARS PLpro yeast inconclusive, Pf growth 48h inconclusive, Pf growth 96h inconclusive
CC(=O)c1cccc(NC(=O)N2CCCC2C(=O)NCc2ccc(F)cc2)c1 (stereo unspecified)	Pf growth 96h 10µM
CCOC(=O)CNC(=O)CSc1nc(C)cc(C)c1C#N	NS1 function inh inconclusive (no result: Pf growth 48h, Pf growth 96h)
O=C(COC(=O)c1ccc[nH]c1=O)Nc1cc(S(=O)(=O)N2CCCCC2)ccc1Cl	none (no result: NS1 function inh)
Cc1cc([N+](=O)[O-])nn1CC(=O)NCc1cccs1	Pf growth 96h 8.3µM
Cc1cc(C)n2nc(C(=O)N/N=C/c3c4ccccc4cc4ccccc34)nc2n1	Pf growth 96h 12µM
CC(=O)N1N=C(c2ccc(C)cc2)OC1c1ccc(Br)cc1 (stereo unspecified)	none
CC1(NC(=O)c2cc(-c3cccs3)nn2-c2ccccc2)CCS(=O)(=O)C1 (stereo unspecified)	none (no result: NS1 function inh)
CC(C)CCNC(=O)c1nnc(Cc2ccc(Cl)cc2)o1	Pf growth 96h 8.3µM (no result: Pf growth 48h)
COC(=O)C1=C(C)N(Cc2ccccc2)C(=NCC(C)C)N[C@H]1c1cccc(C(F)(F)F)c1	none (no result: Pf growth 48h, Pf growth 96h, NS1 function inh)
CC(C)(C)OC(=O)N1CCC(CC2CC(c3cccc(Br)c3)=NO2)(C(=O)O)CC1 (stereo unspecified)	Pf growth 96h inconclusive
Oc1cc(NCCN2CCOCC2)cc2cccnc12	Pf growth 48h 4.7µM, Pf growth 96h inconclusive (no result: NS1 function inh)
CCc1ccccc1N(C(=O)c1snc(C(N)=O)c1N)C(C(=O)NCC1CCCO1)c1ccc(C)o1 (stereo unspecified)	Pf growth 48h inconclusive, Pf growth 96h 9.3µM
Cc1cc(C)c(NC(=O)Cn2nnc(C(=O)NCc3ccc4c(c3)OCO4)c2N)c(C)c1	Pf growth 96h 15µM
N#Cc1ccc(NC(=O)CCc2ccc(S(=O)(=O)N3CCOCC3)cc2)cc1	Pf growth 96h inconclusive (no result: Pf growth 48h)
CN1C(C(=O)c2ccccc2)=C(N)c2ccccc2S1(=O)=O	none

Bioassay records (PubChem BioAssay)
